Data from PubChem BioAssay (NCI).
Compounds without any hit were thinned out: in the full panel of roughly 83,000, 20% have a hit.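 Results are percent growth after 48 hours of single-concentration exposure. 100 means growth as in untreated cells, lower positive values show inhibition; negative values down to -100 show cell death.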 Unmarked numbers belong to inactive results. Calls of active or inactive are those of the source. How the source made its calls: active means growth percent below 10; inactive means the rest.

System: MDA-MB-435 melanoma
Assay: NCI-60 one-dose screen, 48 h (100 = growth as untreated, 0 = no growth, -100 = all killed)
Conditions: 10 µM unless noted

Compound | growth
O=C1c2cccc3c(-c4ccc(-c5nc6c7ccccc7c7ccccc7c6[nH]5)cc4)ccc(c23)C(=O)N1CCN1CCNCC1 | 100%
C=C(C=O)C1CCC2(C(=O)O)CCC3(C)C(CCC4C5(C)CCC(O)C(C)(C)C5CCC43C)C12 (stereo not drawn) | 16%
NC(=O)CC1(O)C=C(Br)C(=O)C(Br)=C1 | 32.4%
Cc1ccc(-n2nnc(C3=NCCc4c3[nH]c3ccc(Cl)cc43)c2C)cc1 | 78%
CCN(CC)CC(O)CNc1c2ccc(Cl)cc2nc2ccc(OC)cc12 (stereo not drawn) | -72.1% (active)
C=C1C(=O)O[C@H]2[C@H]1CC/C(C(=O)NCCCCCCCCNC(=O)/C1=C/CC[C@@]3(C)O[C@H]3[C@H]3OC(=O)C(=C)[C@@H]3CC1)=C\CC[C@@]1(C)O[C@@H]21 | 86.8%
NS(=O)(=O)c1cn(-c2ncnc3nc[nH]c23)ccc1=O | 103%
O[C@H]1CO[C@H]2[C@@H]1OC[C@@H]2Oc1ccc(Nc2nc(Nc3ccc(F)c(Cl)c3)ncc2F)cc1Cl | 93.1%
N#Cc1c(NC(=O)c2cccc(C(F)(F)F)c2)sc2c1CCC(=O)C2 | -74.6% (active)
Cc1cc(-c2ccccc2)cc(SC#N)[n+]1[O-] | 47.5%
CSc1nc(N)c(CNC(C)c2ccccc2)c(=O)n1C (stereo not drawn) | 98.4%
Nc1c(-c2nc3ccc(Br)cc3c(=O)[nH]2)nnn1-c1ccccc1 | 72.2%
CN1CCN(c2ccc3nc(/N=C/c4ccc5sc(-c6ccc([N+](=O)[O-])cc6)nc5c4)sc3c2)CC1 | 102%
